# Screening data from PubChem.
# EP2 mod = modulators of human EP2 prostaglandin E2 receptor; P43116; EP2-expressing cells, cAMP HTRF FRET, PGE2 co-stimulation; induction, % at 25 µM; 0.83% of 260,000 active; AID 940;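 active means compounds whose cAMP rise, as percent of the full-agonist control response, exceeds 60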;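 further: rat C6 glioma line stably carrying human EP2 under a CMV promoter; the protocol text gives 20 µM as final concentration; 100% = response of wells given 1 µM PGE2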
# S1P3 antag = blocks the human S1P3 receptor. 0.27% of 170,000 active. Q99500. CHO S1P3 NFAT-BLA reporter, FRET fluorescence, antagonist mode. inhibition, % at 4.98 µM;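 active means inhibition above the plate cutoff, the mean inhibition of test wells on that plate plus 3 SD, cut at about 28% in these data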;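 further: cells challenged with S1P at its EC80 of 0.8 µM; blue over green emission ratio from cleaved BLA substrate after 4 h stimulation; 0% = S1P-stimulated wells and 100% = unstimulated DMSO-only wells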
# EP2 antag = inhibitors of human EP2 prostaglandin E2 receptor. inhibition, % at 25 µM. C6 glioma cells expressing human EP2, cAMP TR-FRET; cells stimulated with saturating PGE2. P43116. 0.52% of 260,000 active;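 active means percent inhibition above 40 after rounding to a whole number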;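 further: rat C6 glioma host cells with rolipram phosphodiesterase inhibitor present; the protocol text gives 20 µM as final concentration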
# KCC2 mod = modulates chloride dependent transport by human KCC2. 2.2% of 190,000 active. Q9H2X9. AID 1456. KCC2 cells, thallium flux FluoZin-2 fluorescence. B-score of Tl+ flux slope (higher = more flux/activation; lower = inhibition) at 10 µM;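 active means thallium flux slope and its plate-corrected score both differing from the plate sample mean at a set confidence after two filtering rounds, in either direction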;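 further: slope of fluorescence scaled to starting intensity during 10 to 20 s after thallium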
# KCC2 secondary = KCC2 (human) modulation, secondary assay | HEK293-KCC2, thallium flux, FluoZin2 fluorescence; active compounds read high | normalised thallium flux (F/F0 slope) at 10 µM | 15% of 3,700 active | shares compounds with KCC2 mod;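 active means thallium flux slope above the same plate's solvent-only control mean plus 3 SD; inconclusive means the two replicate wells disagree; inactive means no significant difference from solvent-only control wells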
# KCC2 bumet counter = thallium flux persisting under bumetanide in KCC2 cells, counter-screen secondary assay; shares compounds with KCC2 mod; HEK293-KCC2 + bumetanide/ouabain, thallium flux FluoZin2; active compounds read high; normalized thallium flux at 10 µM; 49% of 3,700 active; AID 1714;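 active means thallium entry rate above the same plate's blocked-transporter control wells by more than 3 SD; inconclusive means the two repeat wells disagree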;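 further: raw slope of fluorescence over initial fluorescence between 10 and 20 s after thallium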
# KCC2 sec2 = confirmation of human KCC2 transport modulators; HEK293-KCC2, thallium flux FluoZin2 fluorescence; actives lie on both sides; F/F0 rise rate, 10–20 s post-thallium; shares compounds with KCC2 mod; 23% of 3,700 active; normalized thallium flux at 10 µM;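 active means thallium flux slope more than 3 SD above or below the plate's solvent-only control mean, mostly below; inconclusive means the two repeat wells disagreed; inactive means no significant shift from solvent-only controls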;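 further: raw slope with 0.1% DMSO as baseline and bumetanide as block control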
# HEK counter1 = counter-screen for KCC2 modulators: effect in parental HEK293 cells; shares compounds with KCC2 mod; thallium flux FluoZin2, ouabain; baseline-ratio fluorescence slope, 10–20 s after thallium; thallium flux rate (normalised fluorescence) at 10 µM; 46% of 3,700 active;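 active means thallium flux rate significantly above the same plate's solvent-only control wells, beyond their mean plus 3 SD; inconclusive means the two replicate wells gave conflicting results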
# KCC2 retest ouab = KCC2 (human) modulation, ouabain retest; AID 1717; raw Tl+ flux slope (below DMSO = inhibition, above = activation) at 10 µM; HEK293-KCC2, thallium flux FluoZin2 fluorescence; bidirectional: low = inhibitor, high = activator; shares compounds with KCC2 mod; 48% of 3,700 active;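 active means thallium flux slope beyond 3 SD from same-plate DMSO control mean in most replicates, usually higher, sometimes lower; inconclusive means repeat tests gave conflicting results; inactive means no significant difference from controls in most replicates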;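 further: slope of initial-normalized fluorescence between seconds 10 and 20 after thallium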
# HEK counter2 = acts in parental HEK cells, second KCC2 counter-screen | HEK293 parental, thallium flux FluoZin-2 fluorescence slope | thallium flux slope at 10 µM | 33% of 3,700 active | shares compounds with KCC2 mod;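 active means thallium flux slope above the same plate's solvent-control mean plus 3 SD in both duplicate wells; inconclusive means duplicate wells that disagreed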;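 further: run without ouabain in cells lacking the KCC2 cotransporter; slope of fluorescence scaled to its starting value between 10 and 20 s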
# * marks the source's active call; other numbers are inactive results; ? = inconclusive; · = no result shown. An excerpt weighted towards active compounds, which were near 3.1% of everything screened.
SMILES,EP2 mod,S1P3 antag,EP2 antag,KCC2 mod,KCC2 secondary,KCC2 bumet counter,KCC2 sec2,HEK counter1,KCC2 retest ouab,HEK counter2
CC1=CN2C(=N)/C(=C/c3ccc(Sc4ccc(Cl)cc4)o3)C(=O)N=C2S1,12.3,-5.9,4.0,9.24*,0.00993,0.0143*,0.0325,0.0129*,0.0236,0.0108
C/C(=N\NC(=S)Nc1ccc(C)cc1)c1cccc(N)c1,-34.8,8.7,11.3,9.45*,0.0184*,0.0526*,0.035,0.0633*,0.0476*,0.0175*
COc1ccc2nc(NC(=O)CN(C)S(=O)(=O)c3cccs3)sc2c1,-49.5,·,29.4,-0.759,·,·,·,·,·,·
N/C(Cc1cccs1)=N\OC(=O)COc1ccccc1Cl,16.3,·,14.7,·,0.00817,0.00537,0.0319,?,0.0183,0.00931
O=C(c1ccc(O)cc1)c1ccc(O)cc1O,29.1,-2.0,6.1,1.06,·,·,·,·,·,·
CCOC(=O)Cn1c(CN2CCN(C(c3ccccc3)c3ccccc3)CC2)nc2c1c(=O)n(C)c(=O)n2C,28.2,·,6.6,-1.15,·,·,·,·,·,·
O=C(NCc1ccco1)c1nc2c(nnn2Cc2cccc(Cl)c2)c(=O)[nH]1,42.9,·,8.8,-4.7*,0.00511,0.00581*,?,0.0063*,0.0143*,0.0103
Cc1cc(C(=O)CSc2nc3ccccc3c(=O)[nH]2)c(C)n1CC1CCCO1 (configuration not stated),-57.8,11.9,9.5,-1.66,·,·,·,·,·,·
CCNC(=S)N/N=C(\C)c1ccco1,-13.4,-6.1,7.3,0.585,·,·,·,·,·,·
O=c1nc(Nc2cccc(Cl)c2)oc2cc(Cl)oc(=O)c12,-42.5,1.7,17.3,-4.53*,0.00622,0.00485,0.029,0.00646,?,0.0102
O=C(Nc1nnc(C(F)(F)F)s1)C1COc2ccccc2O1 (configuration not stated),-0.3,·,20.7,-3.79*,0.00825,0.00684,0.0347,0.00428,0.0184,0.0121
COc1ccc(OCc2nnc(SCc3ccccc3)n2C)cc1,-29.2,·,13.6,·,·,·,·,·,·,·
CC(=O)c1cccc(NC(=S)NC(=O)c2ccccc2)c1,-26.0,-11.8,18.3,4.51*,0.00647,0.0203*,0.0319,0.0181*,?,0.0162*
CC1Oc2ccccc2N(CC(=O)NCc2ccc(F)cc2)C1=O (configuration not stated),-5.9,·,18.7,·,·,·,·,·,·,·
Cc1ccc(-c2c(C)nn3c(NCCO)cc(C)nc23)cc1,-15.5,·,4.8,·,·,·,·,·,·,·
Cn1c(=O)c2c(nc(CN3CCN(C(c4ccccc4)c4ccccc4)CC3)n2CC(N)=O)n(C)c1=O,-1.5,·,10.8,-2.61*,0.0109,0.00679,0.0297,0.00768,0.0337,?
COc1ccc2nc(NC(=O)CNS(=O)(=O)c3cccs3)sc2c1,-21.9,·,1.7,·,0.0105,0.00651,0.0313,0.00766,?,?
CC(C)C(OC(=O)C1=Cc2ccccc2OC1)C(=O)NC1CCCC1 (configuration not stated),-75.1,-4.6,5.5,-2.93,·,·,·,·,·,·
CC1CCCCC1NC(=S)NC(=O)c1cccs1 (configuration not stated),20.0,-3.7,1.9,117*,0.0272*,0.14*,0.0321,0.0578*,0.0639*,0.0175*
c1ccc(-c2n[nH]c3ccccc23)cc1,19.5,7.7,5.4,-2.9*,0.00773,0.00611,0.0297,0.00659,0.0199,0.0096
O=C(COc1ncnc2ccccc12)NC1CCS(=O)(=O)C1 (configuration not stated),12.5,-12.2,11.7,·,·,·,·,·,·,·
